Measurements as given in the supplement of paper PMC10037445.
Whole data set: some 2,900 compounds, median “NF-kB SEAP reporter activity, fold change vs agonist alone” near 0.99, cut for the highest 2% near 2.6. Many of the other results were omitted from the sample, so the highest values are more common in it than they were.

Experiments:
RAW-Dual [1] = assay: NF-kB SEAP reporter activity, fold change vs agonist alone; cytotoxicity flag (confluency mask): not cytotoxic; higher = enhanced NF-kB activity
Outline: (§1)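 Supernatant from RAW-Dual macrophages was read after 20 hours for IRF by QuantiLuc luminescence and for NF-κB by QuantiBlue absorbance at 620 nm. The cells (50,000 cells/well in DMEM, 384-well plates, 37 °C, 5% CO2) had received 50 nL of library stock by pin tool and, 1 h later, a PRR agonist. Reporter activity is expressed relative to agonist-alone wells as fold change, and wells were flagged cytotoxic if IncuCyte confluency was under 70% of agonist controls in both mask sets.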

RAW-Dual [2] = assay: NF-kB SEAP reporter activity, fold change vs agonist alone; higher = enhanced NF-kB activity
Outline: as §1

RAW-Dual [3] = assay: NF-kB SEAP reporter activity, fold change vs agonist alone; cytotoxicity flag (confluency mask): cytotoxic (confluency <70% of control); higher = enhanced NF-kB activity
Outline: as §1

[4] = agonist: ODN 1826 (TLR9) 0.5 ug/mL
[5] = agonist: Pam2CSK4 (TLR2/6) 0.1 ug/mL
[6] = agonist: Pam3CSK4 (TLR2/1) 0.1 ug/mL
[7] = library stock concentration (final ~1000-fold dilution): 10 mM, cytotoxicity flag (confluency mask): not cytotoxic, agonist: Imiquimod (TLR7) […]
[8] = library stock concentration (final ~1000-fold dilution): 10 mM, cytotoxicity flag (confluency mask): not cytotoxic, agonist: MPLA (TLR4) […]
[9] = library stock concentration (final ~1000-fold dilution): 10 mM, cytotoxicity flag (confluency mask): cytotoxic (confluency <70% of control), agonist: Imiquimod (TLR7) […]
[10] = library stock concentration (final ~1000-fold dilution): 10 mM, cytotoxicity flag (confluency mask): cytotoxic (confluency <70% of control), agonist: MPLA (TLR4) […]

## C=C1c2cccc(O)c2C(=O)C2=C(O)C3(O)C(=O)C(C(N)=O)=C(O)C(N(C)C)C3C(O)C12.Cl (configuration not stated) (library stock concentration (final ~1000-fold dilution): 10 mM water)
RAW-Dual [1]; agonist: LPS (TLR4) 0.1 ug/mL
  NF-kB SEAP reporter activity: 1.12
RAW-Dual [1]; [4]
  NF-kB SEAP reporter activity: 1.14
RAW-Dual [1]; [5]
  NF-kB SEAP reporter activity: 1.26
RAW-Dual [1]; [6]
  NF-kB SEAP reporter activity: 1.05

## C=C1c2cccc(O)c2C(=O)C2=C(O)C3(O)C(=O)C(C(N)=O)=C(O)C(N(C)C)C3C(O)C12.Cl (configuration not stated)
RAW-Dual [2]; library stock concentration (final ~1000-fold dilution): 10 mM water, cytotoxicity flag (confluency mask): not cytotoxic, agonist: Imiquimod (TLR7) […]
  NF-kB SEAP reporter activity: 0.915
RAW-Dual [2]; library stock concentration (final ~1000-fold dilution): 10 mM water, cytotoxicity flag (confluency mask): not cytotoxic, agonist: MPLA (TLR4) […]
  NF-kB SEAP reporter activity: 1.08

## Fc1ccc2c(/C=C/c3nnn[nH]3)c[nH]c2c1 (library stock concentration (final ~1000-fold dilution): 10 mM)
RAW-Dual [1]; agonist: LPS (TLR4) 0.1 ug/mL
  NF-kB SEAP reporter activity: 1.11
RAW-Dual [1]; [4]
  NF-kB SEAP reporter activity: 0.894
RAW-Dual [1]; [5]
  NF-kB SEAP reporter activity: 0.966
RAW-Dual [1]; [6]
  NF-kB SEAP reporter activity: 1.14

## Fc1ccc2c(/C=C/c3nnn[nH]3)c[nH]c2c1
RAW-Dual [2]; [7]
  NF-kB SEAP reporter activity: 0.885
RAW-Dual [2]; [8]
  NF-kB SEAP reporter activity: 1.05

## C/C1=C/CC[C@@]2(C)O[C@@H]2[C@H]2OC(=O)[C@H](CN(C)C)[C@@H]2CC1 (library stock concentration (final ~1000-fold dilution): 10 mM)
RAW-Dual [1]; agonist: LPS (TLR4) 0.1 ug/mL
  NF-kB SEAP reporter activity: 0.302
RAW-Dual [1]; [4]
  NF-kB SEAP reporter activity: 0.185
RAW-Dual [1]; [5]
  NF-kB SEAP reporter activity: 0.197
RAW-Dual [1]; [6]
  NF-kB SEAP reporter activity: 0.151

## C/C1=C/CC[C@@]2(C)O[C@@H]2[C@H]2OC(=O)[C@H](CN(C)C)[C@@H]2CC1
RAW-Dual [2]; [7]
  NF-kB SEAP reporter activity: 0.137
RAW-Dual [2]; [8]
  NF-kB SEAP reporter activity: 0.246

## O=C(CCCCCCNC(=O)c1cnc(N(c2ccccc2)c2ccccc2Cl)nc1)NO
RAW-Dual [2]; [9]
  NF-kB SEAP reporter activity: 1.51
RAW-Dual [2]; [10]
  NF-kB SEAP reporter activity: 2.19

## O=C(CCCCCCC(=O)N/N=C/c1ccc(N(c2ccccc2)c2ccccc2)cc1)NO
RAW-Dual [2]; [9]
  NF-kB SEAP reporter activity: 1.77
RAW-Dual [2]; [10]
  NF-kB SEAP reporter activity: 2.3

## O=C(CCCCCCNC(=O)c1cnc(N(c2ccccc2)c2ccccc2)nc1)NO (library stock concentration (final ~1000-fold dilution): 10 mM)
RAW-Dual [3]; agonist: LPS (TLR4) 0.1 ug/mL
  NF-kB SEAP reporter activity: 4.12
RAW-Dual [3]; [4]
  NF-kB SEAP reporter activity: 1.3
RAW-Dual [3]; [5]
  NF-kB SEAP reporter activity: 0.825
RAW-Dual [3]; [6]
  NF-kB SEAP reporter activity: 1.08

## CN(C)CCCNC(=O)c1ccc(-c2cc(O)c3ncccc3c2)cc1 (library stock concentration (final ~1000-fold dilution): 10 mM)
RAW-Dual [1]; agonist: LPS (TLR4) 0.1 ug/mL
  NF-kB SEAP reporter activity: 0.881
RAW-Dual [1]; [4]
  NF-kB SEAP reporter activity: 1.38
RAW-Dual [1]; [5]
  NF-kB SEAP reporter activity: 1.13
RAW-Dual [1]; [6]
  NF-kB SEAP reporter activity: 1.34

## O=C(CCCCCCNC(=O)c1cnc(N(c2ccccc2)c2ccccc2)nc1)NO
RAW-Dual [2]; [9]
  NF-kB SEAP reporter activity: 1.12
RAW-Dual [2]; [10]
  NF-kB SEAP reporter activity: 2.14

## CN(C)c1ccc(C(=O)NCCCCCCC(=O)NO)cc1
RAW-Dual [2]; [9]
  NF-kB SEAP reporter activity: 2.83
RAW-Dual [2]; [10]
  NF-kB SEAP reporter activity: 2.64

## CCOC(=O)NCCCC(=O)NCCc1ccccc1 (library stock concentration (final ~1000-fold dilution): 10 mM)
RAW-Dual [1]; agonist: LPS (TLR4) 0.1 ug/mL
  NF-kB SEAP reporter activity: 1.31
RAW-Dual [1]; [4]
  NF-kB SEAP reporter activity: 0.995
RAW-Dual [1]; [5]
  NF-kB SEAP reporter activity: 1.17
RAW-Dual [1]; [6]
  NF-kB SEAP reporter activity: 1.06

## CN(C)c1ccc(C(=O)NCCCCCCC(=O)NO)cc1 (library stock concentration (final ~1000-fold dilution): 10 mM)
RAW-Dual [3]; agonist: LPS (TLR4) 0.1 ug/mL
  NF-kB SEAP reporter activity: 4.72
RAW-Dual [3]; [4]
  NF-kB SEAP reporter activity: 2.78
RAW-Dual [3]; [5]
  NF-kB SEAP reporter activity: 1.17
RAW-Dual [3]; [6]
  NF-kB SEAP reporter activity: 2.01

## O=C(NO)c1cccc(C(=O)NCCc2ccccc2)c1
RAW-Dual [2]; [7]
  NF-kB SEAP reporter activity: 1.05
RAW-Dual [2]; [8]
  NF-kB SEAP reporter activity: 1.05

## O=C(CCCCCCC(=O)N/N=C/c1ccc(N(c2ccccc2)c2ccccc2)cc1)NO (library stock concentration (final ~1000-fold dilution): 10 mM)
RAW-Dual [3]; agonist: LPS (TLR4) 0.1 ug/mL
  NF-kB SEAP reporter activity: 5.47
RAW-Dual [3]; [4]
  NF-kB SEAP reporter activity: 2.71
RAW-Dual [3]; [5]
  NF-kB SEAP reporter activity: 1.09
RAW-Dual [3]; [6]
  NF-kB SEAP reporter activity: 1.61

## CN(C)CCCNC(=O)c1ccc(-c2cc(O)c3ncccc3c2)cc1
RAW-Dual [2]; [7]
  NF-kB SEAP reporter activity: 1.08
RAW-Dual [2]; [8]
  NF-kB SEAP reporter activity: 1

## O=C(NO)c1cccc(C(=O)NCCc2ccccc2)c1 (library stock concentration (final ~1000-fold dilution): 10 mM)
RAW-Dual [1]; agonist: LPS (TLR4) 0.1 ug/mL
  NF-kB SEAP reporter activity: 0.989
RAW-Dual [1]; [4]
  NF-kB SEAP reporter activity: 1.12
RAW-Dual [1]; [5]
  NF-kB SEAP reporter activity: 0.864
RAW-Dual [1]; [6]
  NF-kB SEAP reporter activity: 0.709

## O=C(N/N=C/c1ccc(O)c(O)c1)c1cc2ccccc2cc1O
RAW-Dual [2]; [7]
  NF-kB SEAP reporter activity: 0.605
RAW-Dual [2]; [8]
  NF-kB SEAP reporter activity: 0.843

## O=C(CCCCCCNC(=O)c1cnc(N(c2ccccc2)c2ccccc2Cl)nc1)NO (library stock concentration (final ~1000-fold dilution): 10 mM)
RAW-Dual [3]; agonist: LPS (TLR4) 0.1 ug/mL
  NF-kB SEAP reporter activity: 4.23
RAW-Dual [3]; [4]
  NF-kB SEAP reporter activity: 2.1
RAW-Dual [3]; [5]
  NF-kB SEAP reporter activity: 0.586
RAW-Dual [3]; [6]
  NF-kB SEAP reporter activity: 1.47

## CCN(CC)CCNC(=O)c1ccc(N)cc1.Cl
RAW-Dual [2]; [7]
  NF-kB SEAP reporter activity: 0.94
RAW-Dual [2]; [8]
  NF-kB SEAP reporter activity: 1.05

## CCOC(=O)NCCCC(=O)NCCc1ccccc1
RAW-Dual [2]; [7]
  NF-kB SEAP reporter activity: 0.961
RAW-Dual [2]; [8]
  NF-kB SEAP reporter activity: 0.985

## CCN(CC)CCNC(=O)c1ccc(N)cc1.Cl (library stock concentration (final ~1000-fold dilution): 10 mM)
RAW-Dual [1]; agonist: LPS (TLR4) 0.1 ug/mL
  NF-kB SEAP reporter activity: 0.999
RAW-Dual [1]; [4]
  NF-kB SEAP reporter activity: 1.02
RAW-Dual [1]; [5]
  NF-kB SEAP reporter activity: 0.923
RAW-Dual [1]; [6]
  NF-kB SEAP reporter activity: 1.04

## O=C(N/N=C/c1ccc(O)c(O)c1)c1cc2ccccc2cc1O (library stock concentration (final ~1000-fold dilution): 10 mM)
RAW-Dual [1]; agonist: LPS (TLR4) 0.1 ug/mL
  NF-kB SEAP reporter activity: 0.616
RAW-Dual [1]; [4]
  NF-kB SEAP reporter activity: 0.257
RAW-Dual [1]; [5]
  NF-kB SEAP reporter activity: 0.16
RAW-Dual [1]; [6]
  NF-kB SEAP reporter activity: 0.192
